In the library only some 3.8% were active in any assay of this set; here they are far more common.
Beta cell apopt = beta cell apoptosis inhibition; INS-1E cytokine-induced death, ATP luminescence, 48 h; percent of positive-control rescue, neutral wells zero; protection from apoptosis, % (concentration not given with the values); 300,000 tested, 0.8% active; AID 435005;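 active = Every replicate reaches about 75%, or at least half do and their mean reaches it too, limit read from the data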;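 also: 0% = cytokine-treated negative control wells and 100% = positive control rescue; higher means more ATP so stronger rescue from cytokine killing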
Jurkat NFkB inh = inhibitors of the PMA/ionomycin-induced NF-kB reporter in Jurkat cells. PMA/ionomycin-induced NF-kB luciferase reporter, luminescence. inhibition, % at 4 µM. 330,000 tested, 0.53% active. AID 435003; in the data active = inhibition above about 50%
697 NFkB inh = lowers PMA/ionomycin-induced NF-kB signal in 697 B cells | 697 B-cell NF-kB luciferase reporter, 16 h | inhibition, % at 4 µM | 330,000 tested, 0.33% active | AID 435022; in the data active = inhibition above about 35%
NTR1 agonist = activates human neurotensin receptor 1. 330,000 tested, 0.17% active. NTR1-U2OS beta-arrestin-GFP spot imaging, agonist mode. activation, % at 20 µM. P30989;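 active = activation at or above 40% of the spot to cytoplasm intensity ratio, with at least 20 cells analyzed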;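 also: 0% = DMSO without peptide and 100% = 100 nM NTR1 peptide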
Target sequence (P30989 whole entry, looked up): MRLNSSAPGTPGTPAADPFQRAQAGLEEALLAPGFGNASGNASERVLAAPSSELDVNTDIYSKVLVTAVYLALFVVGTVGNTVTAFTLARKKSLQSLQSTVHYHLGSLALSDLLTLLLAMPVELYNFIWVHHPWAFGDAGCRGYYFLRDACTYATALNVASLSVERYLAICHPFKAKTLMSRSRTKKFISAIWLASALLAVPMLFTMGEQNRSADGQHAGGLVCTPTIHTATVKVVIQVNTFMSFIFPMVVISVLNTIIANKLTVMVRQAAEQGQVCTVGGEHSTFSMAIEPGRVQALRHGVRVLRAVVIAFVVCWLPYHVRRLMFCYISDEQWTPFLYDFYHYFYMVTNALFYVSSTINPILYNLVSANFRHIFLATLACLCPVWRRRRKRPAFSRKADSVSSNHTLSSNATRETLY
Mdm2-MdmX inh = inhibitors of human Mdm2/MdmX interaction. SaOS-2 split-luciferase Mdm2/MdmX complementation, luminescence. inhibition, % at 8 µM. 330,000 tested, 3% active;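 active = inhibition of at least 50% at 8 µM in the primary screen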
Bfl-1 A1 inh = inhibitors of the anti-apoptotic protein A1, read as caspase activation | 330,000 tested, 0.066% active | caspase activation, % (no concentration beside the values) | MEF A1-2A-BIM cells, Caspase-Glo 3/7 luminescence, 3 h; percent of clofoctol response, vehicle zero | AID 2462;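 active = over half of replicate activation scores above 10%, or exactly half above 10 with the replicate mean above 10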
Mdm2 MdmX conf = human Mdm2/MdmX binding inhibition, confirmed; inhibition, % at 8 µM; shares compounds with Mdm2-MdmX inh; 10,000 tested, 55% active; luminescent assay; in the data active = inhibition above about 40%
FLuc counter = counter-screen for Mdm2/MdmX inhibitors: full-length luciferase. shares compounds with Mdm2-MdmX inh. SaOS-2 full-length luciferase counterscreen, luminescence. inhibition, % at 8 µM. 6,200 tested, 77% active;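 active = mean inhibition at 8 µM reaching about 37%, which flags the compound as non-specific, limit read from the data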;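 also: p53-null SaOS-2 cells with luciferase driven by a doxycycline-inducible promoter; compound on cells about two nights before reading with doxycycline added after day one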
Numbers without * were called inactive; / = not tested or not shown.

SMILES	Beta cell apopt	Jurkat NFkB inh	697 NFkB inh	NTR1 agonist	Mdm2-MdmX inh	Bfl-1 A1 inh	Mdm2 MdmX conf	FLuc counter
COc1cccc(-n2sc3c(c2=S)-c2cc(OC)ccc2NC3(C)C)c1	1.4	-3.4	-19.5	10.7	50.5*	0.9	38.9	76.2*
C=CCc1cccc(/C=N/NC(=O)CNc2ccccc2)c1O	90.0*	-0.9	11.4	1.5	55.6*	-0.4	55.3*	32.9
COc1ccc2cc(C(=O)/C=C/c3cc(OC)c(O)c(OC)c3)ccc2c1	/	-1.7	-22.0	1.4	0.1	-0.7	/	/
COc1cc(NC(=O)c2cc3ccccc3cc2O)c(OC)cc1Cl	110.6*	5.0	1.7	12.9	100.3*	0.3	91.2*	42.4*
COc1cc(CC(NC(C)=O)C(=O)NC2CCN(C(=O)Nc3ccccc3Cl)CC2)cc(OC)c1 (centres undefined)	-1.4	-9.0	5.2	-0.1	20.8	1.6	/	/
CC(OC(=O)CCCN=C1NS(=O)(=O)c2ccccc21)C(=O)c1ccccc1 (centres undefined)	-1.6	9.5	7.7	-0.1	-5.3	0.0	/	/
CCCC(=O)NC(c1ccc(Cl)cc1Cl)c1ccc2cccnc2c1O (centres undefined)	94.1*	46.5	-40.9	2.9	81.1*	-0.4	84.7*	54.8*
O=C(COC(=O)/C=C/c1ccccc1[N+](=O)[O-])NNC(=O)c1ccc(F)cc1	/	11.9	-0.6	3.7	18.7	/	/	/
Cn1c(N)c(C(=O)COC(=O)c2cc(S(=O)(=O)N3CCOCC3)ccc2F)c(=O)n(C)c1=O	-5.0	9.8	21.4	29.5	82.0*	1.4	28.4	/
C[n+]1c2n(c3ccccc31)N=C(c1ccc(-c3ccccc3)cc1)CS2	108.2*	43.4	12.3	8.8	80.3*	0.7	61.3*	25.5
Cc1cccc(C)c1OCC(=O)NCC1COc2ccccc2O1 (centres undefined)	0.4	-7.2	10.5	-2.3	30.7	-0.5	/	/
c1ccc(-c2nc(N3CCCCCC3)c3ccccc3n2)nc1	123.5*	8.0	-9.6	6.0	83.6*	0.2	85.8*	21.1
Oc1[nH]c2ccccc2c1N=NC(=S)NCC1CCCO1 (centres undefined)	3.0	2.9	11.7	1.3	10.6	-0.3	/	/
COc1cccc(NC(=S)N(CCCN2CCCC2)Cc2cccn2Cc2ccc(Cl)cc2)c1	4.4	-4.0	20.8	12.1	56.4*	0.3	23.1	/
Cc1cccc(CN2CCN(C(=O)CCl)CC2)c1	-7.3	-0.8	2.8	0.0	63.7*	-0.7	17.5	/
CNC(=O)c1c(NC(=O)c2ccc(S(=O)(=O)N3CCCCC3)cc2)sc2c1CCN(C(C)C)C2	/	-3.6	-24.8	1.3	13.6	0.0	/	/
O=[N+]([O-])c1cc(Cl)cc(/C=N/Nc2nc3ccccc3s2)c1O	8.2	-19.3	-16.2	3.1	79.7*	0.5	-0.9	/
CC(=O)NC(CC(=O)NC(C)c1ccc(Cl)cc1Cl)c1ccccc1 (centres undefined)	3.3	-0.7	2.8	0.2	12.2	0.1	/	/
NC(=O)c1ccsc1NC(=O)c1ccc([N+](=O)[O-])o1	-20.9	-28.8	-6.9	5.1	56.6*	0.8	24.0	/
Cc1cc(C)nc(N/C(=N\S(=O)(=O)Cc2ccccc2)Nc2ccccc2Br)n1	-3.8	6.3	-53.1	14.9	51.7*	-0.3	55.2*	104.1*
CCOC(=O)c1c(C)[nH]c(C)c1C(=O)COC(=O)/C=C/c1cccc(F)c1	0.6	/	/	/	/	0.6	/	/
Cc1cc(C)n2nc(SC(C)C(=O)N3CCOCC3)nc2n1 (centres undefined)	/	11.2	11.9	-1.0	7.3	/	/	/
CCn1c(=O)cc(OCC(=O)Nc2ccc3c(c2)OCCO3)c2ccccc21	4.8	-1.0	30.7	4.5	21.9	1.2	/	/
Cn1c(Oc2ccc(Cl)cc2)c(C=O)c2ccccc21	8.5	-7.4	-22.8	2.3	50.1*	0.0	41.4*	34.4

Source: PubChem
